Pf growth 48h: inhibits P. falciparum growth in the first generation, 48 h; P. falciparum luciferase growth in erythrocytes, 48 h; Potency, µM (doses to about 28.7 µM), for inactives: top-dose activity change, negative = inhibition, usual class: inhibitors; 5.9% of 310,000 active; active = well fitted inhibition curve with a large enough effect; inconclusive = small, poorly fitted or top-dose-only effect, or another doubt; inactive = no such curve, though single readings can be large or run the other way; note: potency is the fitted concentration of half-maximal effect; % is set by controls: 0 for no effect and ±100 for the full control effect
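First compound was added to culture medium, then infected red cells at 0.1% parasitemia and 2% hematocrit (final). After incubation at 37 C under 5% CO2, luciferase detection reagent was dispensed and light output recorded.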
NS1 function inh: inhibitors of influenza NS1 protein function. Potency, µM (highest dose often 46.1 µM), for inactives: at the highest dose activity, positive = more growth. 0.4% of 270,000 active. AID 2326; note: potency is the fitted concentration of half-maximal effect; actives are rising curves; nearly all actives have a fitted effect of over 50% in size
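OD600 was taken as the measure of yeast growth restored by compound in an NS1-expressing S. cerevisiae strain. Cells had been washed out of glucose medium and diluted 1:100 into galactose -URA medium, pH 6.0.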
SARS PLP yeast: SARS-CoV PLP inhibition in yeast | 0.19% of 330,000 active | AID 485353 | Potency, µM (doses to about 32.9 µM), inactives show at the highest dose activity, positive = growth rescue, usual class: activators | S. cerevisiae expressing SARS-CoV PLpro, growth rescue; note: potency is the fitted concentration of half-maximal effect; 0% is about no effect; nearly all actives have a fitted effect of over 55% in size
Pf growth 96h: inhibits malaria parasite growth, 96 h. Potency, µM (highest dose often 28.7 µM), for the others: at the top dose activity change, negative = inhibition, usual class: inhibitors. P. falciparum luciferase reporter growth, 96 h. 6.9% of 320,000 active; active = well fitted inhibition curve with a large enough effect; inconclusive = small, poorly fitted or top-dose-only effect, or another doubt; inactive = no such curve, though single readings can be large or run the other way; note: potency is the fitted concentration of half-maximal effect; % is set by controls: 0 for no effect and ±100 for the full control effect
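P. falciparum expressing integrated firefly luciferase grown in erythrocytes (2% hematocrit, 0.05% parasitemia final) with compounds for 96 hours at 37 C, 5% CO2. Growth inhibition read as loss of luminescence after adding luciferase detection reagent.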
Shiga toxin inh: blocks Shiga toxin action in Vero cells | Vero cells, Shiga toxin protein synthesis inhibition reporter | inhibition, % at 38.7 µM | 9.2% of 290,000 active | AID 2315; in the data active = inhibition mostly above about 28%, no sharp cut-off; inactive = mostly below about 43%; note: 0% is about no effect
CHX counter: counter-screen for Shiga toxin inhibitors: cycloheximide protein synthesis inhibition. 12% of 300,000 active. cell reporter, cycloheximide protein synthesis inhibition counterscreen. max response, %; in the data active = max response mostly above about 13%, no sharp cut-off; inactive = mostly below about 14%; note: read at 38.3 µM for the half of the compounds with a filed dose; 0% is about no effect
Numbers without * were called inactive; ? = inconclusive; · = no result shown; [ ] = remark or other dose. This is a sample that favours compounds with a hit; in the whole collection about 21% have one here. Unless noted, calls come from the whole dose curve.

SMILES	Pf growth 48h	NS1 function inh	SARS PLP yeast	Pf growth 96h	Shiga toxin inh	CHX counter
COc1ccccc1C(=O)N/N=C(\C)CC(=O)Nc1ccccc1NC(C)=O	4.1%	-3.3%	0.7%	24.9%	·	19.4*
CCc1ccc(N=C2NC(=O)CS2)cc1	?	-1.5%	-5.4%	9.28µM*	·	-2.9
CCCCN1CN(S(=O)(=O)c2cccs2)c2nc3ccccc3nc21	43.3%	-13.0%	3.9%	0.0%	12.3	8.2
CCN(CC)S(=O)(=O)c1ccc(NS(=O)(=O)CC23CCC(CC2=O)C3(C)C)cc1 (centres undefined)	-4.8%	-5.8%	1.0%	?	-9.5	-0.9
O=C(Nc1ccc(Br)cn1)c1ccc2nccnc2c1	·	-15.7%	·	·	·	·
CCc1ccccc1OC[C@@H](O)CN[C@H]1CCCc2ccccc21	1.85µM*	·	·	1.65µM*	·	·
COc1cc(/C=N/NC(=O)c2sc(N)c(C#N)c2C)cc(Br)c1O	?	2.7%	-1.9%	?	-0.7	-3.2
Oc1ccc(/C=N/Nc2ccnc3cc(Cl)ccc23)cc1O	0.657µM*	-40.9%	1.1%	0.738µM*	1.3	-2.7
CN(C(=O)COC(=O)c1ccc(Cl)cc1N)C1CCCCC1	-7.6%	·	-9.6%	20.9%	12.5	20.8*
C/C(=N/NC(=O)CNC(=O)c1ccccn1)c1ccccc1	81.4%	3.5%	3.9%	124.0%	10.4	9.8
COc1cc(CNc2ccc3[nH]c(=O)[nH]c3c2)ccc1OCc1cccc(C)c1	0.2%	6.4%	3.0%	-4.0%	37.2	21.2*
COc1cc(C(=O)NC(=S)Nc2ccc3c(c2)OCO3)cc(OC)c1OC	-8.2%	2.6%	-0.5%	5.2%	16.4	9.5
COc1ccc(-c2cc(=O)c3c(OC)c(OC)c(OC)cc3o2)cc1OC	·	·	·	·	-3.0	7.0
Cc1ccc(NS(=O)(=O)c2ccc(-c3ccc(=O)[nH]n3)o2)cc1N(C)C	18.4%	4.6%	4.0%	-12.9%	60.1*	44.4*
O=S(=O)(Nc1cccnc1)c1cccc2ccccc12	·	·	·	·	-8.3	4.9
C=CCOc1c(CNc2nccs2)cccc1OCC	-17.7%	-5.1%	-10.6%	·	13.8	-0.4
COc1ccc(S(=O)(=O)N2CCOC2CNC(=O)C(=O)NCc2ccccn2)cc1C (centres undefined)	0.9%	1.0%	19.0%	10.5%	-4.7	-3.1
COc1ccc(-c2ccc(F)cc2)cc1[C@H]1[C@H]2C=CC[C@@H](C)[C@@H]2C(=O)N1Cc1ccccc1	11.7µM*	8.4%	-6.7%	?	-1.1	-6.1
CC1(C)S[C@@H]2[C@H](NC(=O)[C@@H](N)c3ccccc3)C(=O)N2[C@H]1C(=O)O[C@H]1OC(=O)c2ccccc21	-12.3%[12.8 µM]	·	·	?	·	·
Cc1sc2c(c1C)c(=O)n(-c1cccc(C(F)(F)F)c1)c(=O)n2CC(=O)NCc1ccco1	1.2%	0.5%	-4.0%	-1.4%	2.6	-1.9
O=C(/C=C/c1ccc(Cl)cc1)Nc1ccccc1N1CCOCC1	33.9%	-32.4%	-5.5%	14.7µM*	10.9	0.5
Cc1c(C(=O)OC2CCCCC2)[nH]c2c1C(=O)CC(C)(C)C2	8.4%	1.1%	·	·	61.3	12.4
CCCN1CCN(C(=O)C2CCN(c3nnc(C)c4c(C)n(-c5ccc(C)cc5)nc34)CC2)CC1	10.4µM*	-0.1%	0.4%	?	-7.1	-2.1
CN(C)N(C(=O)c1cc(-c2cccs2)nn1-c1ccccc1)C1CCS(=O)(=O)C1 (centres undefined)	?	·	10.8%	5.22µM*	·	·
c1ccc(-c2ccccn2)nc1	-9.9%	-4.7%	-1.0%	-10.7%	-14.2	-3.4
SMILES	Pf growth 48h	NS1 function inh	SARS PLP yeast	Pf growth 96h	Shiga toxin inh	CHX counter
COC(=O)C1=C(C)Nc2ncnn2C1c1ccc(C)o1 (centres undefined)	-13.2%	-8.5%	4.5%	10.4µM*	9.3	-4.1
O=C(COc1ccccc1)N=C1SC2CS(=O)(=O)CC2N1CCc1ccccc1 (centres undefined)	-11.7%	14.1%	10.9%	?	-9.9	-7.4
Cc1ccc(NS(=O)(=O)c2ccc(-c3ccc(=O)[nH]n3)o2)cc1Cl	2.8%	-1.3%	1.3%	9.28µM*	1.7	1.7
CC(C)CC(=O)N1CCN(c2ccc([N+](=O)[O-])cc2Cl)CC1	1.1%	-20.0%	-34.9%	37.8%	-5.8	10.9
O=C(Nc1ccccc1)C1=C[C@H](c2csc3ccccc23)C[C@H](OCc2ccc(CO)cc2)O1	?	13.6%	-1.1%	?	3.3	1.5
Cc1ccsc1C(=O)N(C)CC(=O)N(CC(C)C)c1c(N)n(CC(C)C)c(=O)[nH]c1=O	-14.9%	·	1.0%	5.3%	·	·
CCC(C)C(=O)Nc1nnc(-c2cccs2)s1 (centres undefined)	59.0%	-2.1%	-14.3%	10.6%	58.7*	64.4*
Cc1ccc(Cl)c(OCC(=O)OCC(=O)NC2CCCc3ccccc32)c1 (centres undefined)	10.0%	-7.9%	-13.6%	20.0%	9.4	-1.1
O=C(CSc1nnc(-c2ccc(S(=O)(=O)N3CCCC3)cc2)o1)NCc1ccco1	?	-1.7%	-7.7%	·	18.3	-3.8
O=C(NC1CCCCC1)c1cc(-c2ccc(F)cc2)on1	75.0%	7.9%	1.7%	-27.2%	36.5	11.9*
COC(=O)/C(=C\c1ccc2c(c1)c1ccccc1n2C)NC(=O)c1ccccc1	?	2.5%	-10.8%	1.17µM*	2.4	5.8
CCN(CC)C(=O)C1CCN(C(=O)c2oc3ccc(C)cc3c2C)CC1	24.6%	-6.3%	-0.1%	-21.1%	16.1	17.1*
CN(CC(=O)Nc1ccc(F)cc1)C(=O)c1cccc(S(=O)(=O)N2CCN(c3ccc(F)cc3)CC2)c1	11.7µM*	·	16.0%	?	·	·
COc1ccc(Cl)cc1NC(=O)CSc1nnc(-c2ccco2)o1	20.2%	-16.8%	-8.3%	-4.7%	-31.4	13.9
O=C(/C=C/NNC(=O)c1cccc(Br)c1)c1cccc(Br)c1	9.28µM*	-60.8%	-6.0%	·	49.9	1.9
N#Cc1nc(COc2ccc(F)cc2)oc1N1CCCCC1	-22.7%	-53.7%	-1.3%	-0.8%	64.9	27.2*
CC(=O)c1ccc(S(=O)(=O)N2CCC3(CC2)CC(=O)c2ccccc2O3)cc1	-8.1%	·	1.9%	?	·	·
O=C(NCc1nc2ccccc2[nH]1)C1=C[C@@H](c2csc3ccccc23)C[C@@H](OCc2ccc(CO)cc2)O1	?	15.7%	-0.8%	3.29µM*	3.8	2.6
Cc1ccc(CC(=O)N2CCN(c3ccc([N+](=O)[O-])cc3)CC2)cc1	-20.3%	9.1%	-1.0%	?	-3.5	2.6
